This is an account of results in PubChem BioAssay (NCATS).

Records with an inconclusive call do not appear. Where a call stands in place of a potency, no number is given. Calls of active or inactive are those of the source. Calls follow the shape of the dose curve; as a rule, active = well fitted cell-killing curve with a large enough effect; inconclusive = small, poorly fitted or top-dose-only effect; inactive = flat fitted curve, though single readings scatter.
Potency is read from the fitted curve at half-maximal effect.

This assay can be described thus: Cell Viability - LYMP2-023 (AID 975). Also: nearly all actives have a fitted effect of over 55% in size. The conditions noted are these: LYMP2-023 lymphoblastoid cell viability; series mostly up to 92.2 µM. From the text: NIH Chemical Genomics Center [NCGC]
NIH Molecular Libraries Screening Centers Network [MLSCN]
National Institutes of Environmental Health Sciences [NIEHS]
National Toxicology Program [NTP]
We have developed a 1536-well cell-based assay for quantitative high throughput screening (qHTS) against a number of cell lines to determine in vitro cytotoxicity of small molecules. This particular assay uses a human lymphoblastoid cell line (LYMP2-023) purchased from Coriell Institute for Medical Research.
NCGC Assay Protocol Summary:
The CellTiter-Glo luminescent cell viability assay (Promega) is a homogeneous method to measure the number of viable cells in culture. The end point readout of this assay is based on quantitation of intracellular ATP, an indicator of metabolic activity, using the luciferase reaction. Luciferase catalyzes the oxidation of beetle Luciferin to oxyluciferin and light in the presence of ATP. The luminescent signal is proportional to amount of ATP present.
Using the CellTiter-Glo luminescent cell viability assay, the amount of cellular ATP was measured in the lymphoblastoid cell line with complete culture medium following compound treatment for 24 hours. The assay was performed in opaque white Kalypsys 1536-well plates. In the screen, tetraoctylammonium bromide was used as positive control. Library compounds were measured for their ability to cause acute toxicity in the cell line, as reflected by a decrease in intracellular ATP levels, in a concentration-dependent manner. […] AC50 values were determined from concentration-response data modeled with the standard Hill equation.
qHTS protocol for CellTiter Glo lymphoblastoid cellular assay
[Step] [Parameter] [Value] [Description]
1. Reagent; 5 uL; 2500 lymphoblastoid cells/well
2. Time; 5 hr; 37 C incubation
4. Controls; 23 nL; Tetraoctylammonium bromide 6.4pM to 92 uM
5. Time; 24 hr; 37 C incubation
6. Reagent; 5 uL; CellTiter Glo reagent
7. Time; 30 min; Room Temperature
8. Detection; Luminescence; Viewlux plate reader
Keywords: cell viability, cytotoxicity, lymphoblastoid cell line, luminescence, NTPHTS, NTPHTS_NCGC, NIEHS, DSSTox, MLSMR, MLSCN, NIH Roadmap, qHTS, NCGC
Regarding `O=C(NO)c1ccccc1`, the Potency result was “inactive”. `OCc1c[nH]c2ccccc12`: the Potency result is “inactive”. The entry for `O=C(c1ccccc1)c1ccccc1` is “inactive”.

For the compound `c1ccc2occc2c1`, the Potency result was “inactive”. Under `COc1cc(C=O)ccc1O` stands “inactive”; under `Cc1ccc(O)cc1`, “inactive”. The entry for `CC(C)(c1ccc(O)cc1)c1ccc(O)cc1` is “inactive”; for `Nc1cccc2c(N)cccc12` it is “inactive”; for `Nc1c2ccccc2nc2ccccc12` it is 12.6 µM (active). The entry for `O=C(Oc1ccccc1)c1ccccc1O` is “inactive”; for `C1=CC2C3C=CC(C3)C2C1` (centres undefined) it is “inactive”.

Consider `CC(C)C(C)(C)C(C)(C)C(C)(C)S`, for which the Potency result is “inactive”. With `Oc1ccccc1`, the Potency entry is “inactive”.

Consider `Cc1cc(C(C)(C)C)c(O)c(C(C)(C)C)c1`, for which the Potency entry is “inactive”.

As for `Nc1ccc(O)cc1`, the Potency was 50.1 µM (active). As for `CCCC(=O)c1cc(O)c(O)cc1O`, the Potency result is “inactive”. Under `Brc1ccccc1-c1ccccc1` stands “inactive”.

As for `CCCCCCCCCCCCCCCC[n+]1ccccc1`, the Potency was 39.8 µM (active). `CCCCC(CC)COC(=O)c1ccccc1C(=O)O` (centres undefined): the Potency result is “inactive”.
